Test results: PubChem BioAssay AID1159580 (chemical genetic matrix, 2015)
Where “and” joins values, the source holds several entries; their conditions need not be identical. Identical values can stand only once. The campaign covered roughly 5,500 compounds. About 2,000 (36%) were called active. Roughly 18% stayed inconclusive and do not appear here. Rule as the data show it: active = normalized growth mostly below about 0.91 (no sharp cut-off); inconclusive = no clear call, values can overlap the other calls; inactive = mostly above about 0.92. The list shows a part of the results.

Assay: chemical genetic growth profiling, strain panel (AID 1159580);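 also: tested at 20 µM; growth read once vehicle control cultures reached saturation at 30 °C; 1 = growth at the plate median or of vehicle wells; lower values mean less growth of the strain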
Details: S. cerevisiae deletion strains, growth OD

Measured: normalized growth

Nc1nc2c(c(=O)[nH]1)N(C=O)C(CNc1ccc(C(=O)N[C@@H](CCC(=O)O)C(=O)O)cc1)CN2 (stereo not given in full)
inactive: locus YAL021C, strain ccr4, stronger effect = lower value 0.973 | locus YAL026C, strain drs2, stronger effect = lower value 1 | locus YAL030W, strain snc1, stronger effect = lower value 0.969 | locus YBL061C, strain skt5, stronger effect = lower value 0.975 | locus YBR009C, strain hhf1, stronger effect = lower value 1.02 | locus YBR021W, strain FUR4, stronger effect = lower value 0.988 | locus YBR023C, strain chs3, stronger effect = lower value 0.971 | locus YBR171W, strain sec66, stronger effect = lower value 0.94 | locus YBR229C, strain ROT2, stronger effect = lower value 0.991 | locus YBR231C, strain swc5, stronger effect = lower value 0.943 | locus YBR279W, strain paf1, stronger effect = lower value 0.991 | locus YCL011C, strain gbp2, stronger effect = lower value 0.99 | locus YCL016C, strain dcc1, stronger effect = lower value 1.02 | locus YCL029C, strain bik1, stronger effect = lower value 0.985 | locus YCL061C, strain MRC1, stronger effect = lower value 0.964 | locus YCL069W, strain vba3, stronger effect = lower value 0.971 | locus YCR088W, strain abp1, stronger effect = lower value 0.971 | locus YDL005C, strain med2, stronger effect = lower value 0.963 | locus YDL035C, strain GPR1, stronger effect = lower value 1.01 | locus YDL040C, strain nat1, stronger effect = lower value 0.974 | locus YDL074C, strain BRE1, stronger effect = lower value 0.999 | locus YDL101C, strain DUN1, stronger effect = lower value 0.987 | locus YDL185W, strain tfp1, stronger effect = lower value 0.986 | locus YDL192W, strain arf1, stronger effect = lower value 0.981 | locus YDR001C, strain nth1, stronger effect = lower value 0.956 | locus YDR069C, strain doa4, stronger effect = lower value 0.94 | locus YDR101C, strain arx1, stronger effect = lower value 1 | locus YDR137W, strain rgp1, stronger effect = lower value 0.947 | locus YDR159W, strain sac3, stronger effect = lower value 1.01 | locus YDR162C, strain NBP2, stronger effect = lower value 1 | locus YDR195W, strain ref2 0.906 | locus YDR297W, strain sur2, stronger effect = lower value 0.972 | locus YDR318W, strain mcm21, stronger effect = lower value 0.985 | locus YDR334W, strain swr1, stronger effect = lower value 0.934 | locus YDR335W, strain msn5, stronger effect = lower value 0.964 | locus YDR388W, stronger effect = lower value 0.985 | locus YDR392W, strain spt3, stronger effect = lower value 1.1 | locus YDR502C, strain sam2, stronger effect = lower value 0.985 | locus YEL003W, strain gim4, stronger effect = lower value 0.971 | locus YEL037C, strain rad23, stronger effect = lower value 0.978 | locus YEL061C, strain CIN8 (second series), stronger effect = lower value 0.953 | locus YEL061C, strain CIN8, stronger effect = lower value 0.996 | locus YER015W, strain faa2, stronger effect = lower value 1.01 | locus YER016W, strain bim1, stronger effect = lower value 0.99 | locus YER110C, stronger effect = lower value 0.978 | locus YER111C, strain swi4, stronger effect = lower value 0.968 | locus YER155C, strain BEM2 (second series), stronger effect = lower value 0.954 | locus YER155C, strain BEM2, stronger effect = lower value 0.981 | locus YER167W, strain BCK2, stronger effect = lower value 0.993 | locus YFR010W, strain ubp6, stronger effect = lower value 0.931 | locus YGL078C, strain dbp3, stronger effect = lower value 0.967 | locus YGL086W, strain mad1, stronger effect = lower value 1 | locus YGL167C, strain pmr1, stronger effect = lower value 0.957 | locus YGL173C, strain kem1, stronger effect = lower value 0.966 | locus YGL227W, strain vid30, stronger effect = lower value 0.964 | locus YGL240W, strain doc1, stronger effect = lower value 0.94 | locus YGL248W, strain PDE1, stronger effect = lower value 0.982 | locus YGL253W, strain hxk2, stronger effect = lower value 0.986 | locus YGR135W, strain pre9, stronger effect = lower value 0.945 | locus YGR252W, strain gcn5, stronger effect = lower value 0.948 | locus YHR013C, strain ard1, stronger effect = lower value 0.972 | locus YHR027C, strain rpn1, stronger effect = lower value 0.972 | locus YHR030C, strain SLT2, stronger effect = lower value 0.993 and 0.985 | locus YHR079C, strain IRE1 (second series), stronger effect = lower value 0.989 | locus YHR079C, strain IRE1, stronger effect = lower value 1 | locus YHR094C, strain hxt1, stronger effect = lower value 0.984 | locus YHR129C, strain ARP1, stronger effect = lower value 0.99 | locus YHR142W, strain chs7, stronger effect = lower value 0.957 | locus YHR200W, strain rpn10, stronger effect = lower value 0.986 | locus YIL066C, strain RNR3, stronger effect = lower value 0.989 | locus YIL073C, strain SPO22, stronger effect = lower value 1.01 | locus YIL125W, strain kgd1, stronger effect = lower value 0.989 | locus YIR030C, strain dcg1, stronger effect = lower value 0.979 | locus YJL092W, strain hpr5, stronger effect = lower value 0.963 | locus YJL095W, strain BCK1 (second series), stronger effect = lower value 0.967 | locus YJL095W, strain BCK1, stronger effect = lower value 0.975 and 1.02 | locus YJL115W, strain asf1, stronger effect = lower value 0.949 | locus YJL129C, strain trk1, stronger effect = lower value 0.954 | locus YJL134W, strain LCB3, stronger effect = lower value 0.991 | locus YJL154C, strain vps35, stronger effect = lower value 0.959 | locus YJL164C, strain tpk1, stronger effect = lower value 1.02 | locus YJL166W, strain qcr8, stronger effect = lower value 0.932 | locus YJL168C, strain set2, stronger effect = lower value 0.981 | locus YJL187C, strain SWE1 (second series), stronger effect = lower value 0.985 | locus YJL187C, strain SWE1, stronger effect = lower value 0.977 | locus YJR043C, strain POL32, stronger effect = lower value 1.01 | locus YJR066W, strain TOR1, stronger effect = lower value 0.969 | locus YJR075W, strain HOC1, stronger effect = lower value 0.993 | locus YKL009W, strain mrt4, stronger effect = lower value 0.996 | locus YKL068W, stronger effect = lower value 0.991 | locus YKL085W, strain MDH1 (second series), stronger effect = lower value 0.979 | locus YKL085W, strain MDH1, stronger effect = lower value 0.979 | locus YKL160W, strain elf1, stronger effect = lower value 0.972 | locus YKL190W, strain CNB1, stronger effect = lower value 1 | locus YKR001C, strain vps1, stronger effect = lower value 0.997 | locus YKR026C, strain gcn3, stronger effect = lower value 0.961 | locus YKR091W, strain srl3, stronger effect = lower value 0.984 | locus YLL001W, strain dnm1, stronger effect = lower value 0.926 | locus YLL026W, stronger effect = lower value 0.948 | locus YLL041C, strain sdh2, stronger effect = lower value 0.976 | locus YLR027C, strain aat2, stronger effect = lower value 0.958 | locus YLR039C, strain RIC1, stronger effect = lower value 0.958 | locus YLR058C, strain SHM2, stronger effect = lower value 0.983 | locus YLR102C, strain apc9, stronger effect = lower value 0.989 | locus YLR113W, strain HOG1, stronger effect = lower value 1.02 | locus YLR221C, strain rsa3, stronger effect = lower value 1.01 | locus YLR258W, strain gsy2, stronger effect = lower value 1.01 | locus YLR262C, strain YPT6 (second series), stronger effect = lower value 0.941 | locus YLR262C, strain YPT6, stronger effect = lower value 1.02 | locus YLR268W, strain sec22, stronger effect = lower value 0.984 | locus YLR320W, strain mms22, stronger effect = lower value 1.01 | locus YLR330W, strain CHS5, stronger effect = lower value 0.988 | locus YLR342W, strain FKS1 (second series), stronger effect = lower value 1 | locus YLR342W, strain FKS1, stronger effect = lower value 0.955 | locus YLR357W, strain rsc2, stronger effect = lower value 0.928 | locus YLR370C, strain arc18, stronger effect = lower value 0.959 | locus YLR371W, strain rom2, stronger effect = lower value 0.975 | locus YLR384C, strain iki3, stronger effect = lower value 0.958 | locus YLR418C, strain cdc73, stronger effect = lower value 0.938 | locus YML016C, strain PPZ1, stronger effect = lower value 0.992 | locus YML032C, strain rad52, stronger effect = lower value 0.999 | locus YML120C, strain ndi1, stronger effect = lower value 0.956 | locus YML124C, strain tub3, stronger effect = lower value 0.991 | locus YMR058W, strain fet3, stronger effect = lower value 0.954 | locus YMR078C, strain ctf18, stronger effect = lower value 0.981 | locus YMR125W, strain sto1, stronger effect = lower value 0.965 | locus YMR129W, stronger effect = lower value 0.971 | locus YMR205C, strain PFK2, stronger effect = lower value 0.978 | locus YMR223W, strain ubp8, stronger effect = lower value 0.959 | locus YMR231W, strain pep5, stronger effect = lower value 0.964 | locus YMR307W, strain GAS1, stronger effect = lower value 0.961 | locus YNL067W, strain RPL9B, stronger effect = lower value 0.999 | locus YNL071W, strain lat1, stronger effect = lower value 0.984 | locus YNL128W, strain TEP1, stronger effect = lower value 0.979 | locus YNL183C, strain NPR1, stronger effect = lower value 0.97 | locus YNL209W, strain ssb2, stronger effect = lower value 0.986 | locus YNL233W, strain BNI4, stronger effect = lower value 0.986 | locus YNL248C, strain rpa49, stronger effect = lower value 0.978 | locus YNL250W, strain rad50, stronger effect = lower value 0.977 | locus YNL271C, strain bni1, stronger effect = lower value 0.967 | locus YNL298W, strain CLA4, stronger effect = lower value 0.985 | locus YNL307C, strain MCK1, stronger effect = lower value 0.99 | locus YNL322C, strain KRE1 (second series), stronger effect = lower value 0.965 | locus YNL322C, strain KRE1, stronger effect = lower value 0.995 | locus YNR049C, strain mso1, stronger effect = lower value 0.971 | locus YNR052C, strain pop2, stronger effect = lower value 0.984 | locus YOL006C, strain TOP1, stronger effect = lower value 0.964 | locus YOL012C, strain htz1 0.703 | locus YOL147C, strain pex11, stronger effect = lower value 0.978 | locus YOR001W, strain rrp6, stronger effect = lower value 0.943 | locus YOR061W, strain CKA2, stronger effect = lower value 0.992 | locus YOR069W, strain VPS5, stronger effect = lower value 0.989 | locus YOR070C, strain gyp1, stronger effect = lower value 0.991 | locus YOR080W, strain dia2, stronger effect = lower value 0.966 | locus YOR083W, strain WHI5, stronger effect = lower value 0.961 | locus YOR106W, strain vam3, stronger effect = lower value 0.943 | locus YOR136W, strain idh2, stronger effect = lower value 0.99 | locus YOR144C, strain elg1, stronger effect = lower value 0.992 | locus YOR184W, strain ser1, stronger effect = lower value 0.978 | locus YOR231W, strain MKK1, stronger effect = lower value 1.02 | locus YOR265W, strain rbl2, stronger effect = lower value 0.965 | locus YOR270C, strain vph1, stronger effect = lower value 0.957 | locus YOR290C, strain snf2, stronger effect = lower value 1.01 | locus YOR316C, strain cot1, stronger effect = lower value 0.987 | locus YPL051W, strain arl3, stronger effect = lower value 0.985 | locus YPL055C, strain LGE1, stronger effect = lower value 0.981 | locus YPL078C, strain atp4, stronger effect = lower value 0.904 | locus YPL106C, strain sse1, stronger effect = lower value 0.947 | locus YPL240C, strain hsp82, stronger effect = lower value 0.968 | locus YPL256C, strain CLN2, stronger effect = lower value 0.993 | locus YPR119W, strain clb2, stronger effect = lower value 0.986 | locus YPR141C, strain kar3, stronger effect = lower value 0.977 | locus YPR163C, strain tif3, stronger effect = lower value 0.976 | locus YPR167C, strain met16, stronger effect = lower value 0.986 | strain wtn01, stronger effect = lower value 0.981
